Here are results for 46 molecules from PubChem BioAssay AID493084 (National Center for Advancing Translational Sciences (NCATS), 2011).

Hit rate of the full screen: of about 360,000 compounds, about 650 (0.18%) were called active. Many of the other results were omitted from the sample, so actives are more common in it than they were. Unmarked numbers belong to inactive results. Rule as the data show it: active = activation above about 30%; inactive = the rest.

For the test, the target named is Thyrotropin-releasing hormone receptor (Homo sapiens) (UniProt P34981). The test is described as follows: qHTS for Small Molecule Agonists and Allosteric Enhancers of Human TRH Receptor: Primary Screen for Agonists. Also: 0% is about no effect. The following applies: TRHR cells, calcium flux fluo-8, FDSS agonist mode; at 2 µM; active compounds read high. The source says: NIH Chemical Genomics Center [NCGC] NIH Molecular Libraries Probe Centers Network [MLPCN] MLPCN Grant: MH089816-01 Assay Submitter (PI): Marvin Gershengorn This project aims to identify small drug-like molecules that activate (agonists) the thyrotropin releasing hormone (TRH) receptor (TRHR) or enhance its TRH-stimulated activity (allosteric enhancers). TRHR, a drug-accessible cell surface receptor expressed in specific brain regions, and its ligand TRH have been implicated in several central nervous system disorders, including depression and anxiety. Small molecule TRHR agonists or allosteric enhancers that are metabolically stable and able to cross the blood-brain barrier might serve as probes to elucidate the roles of brain TRH receptors in animal models, and might be valuable as lead compounds for the development of drugs to treat patients with central nervous system disorders. Upon TRHR-Gq activation in TRHR cells, intracellular calcium is released from stores in the endoplasmic reticulum. […] This primary screen measures compound-induced activation of calcium release.
Sequence of Thyrotropin-releasing hormone receptor (Homo sapiens) (P34981 whole entry, looked up): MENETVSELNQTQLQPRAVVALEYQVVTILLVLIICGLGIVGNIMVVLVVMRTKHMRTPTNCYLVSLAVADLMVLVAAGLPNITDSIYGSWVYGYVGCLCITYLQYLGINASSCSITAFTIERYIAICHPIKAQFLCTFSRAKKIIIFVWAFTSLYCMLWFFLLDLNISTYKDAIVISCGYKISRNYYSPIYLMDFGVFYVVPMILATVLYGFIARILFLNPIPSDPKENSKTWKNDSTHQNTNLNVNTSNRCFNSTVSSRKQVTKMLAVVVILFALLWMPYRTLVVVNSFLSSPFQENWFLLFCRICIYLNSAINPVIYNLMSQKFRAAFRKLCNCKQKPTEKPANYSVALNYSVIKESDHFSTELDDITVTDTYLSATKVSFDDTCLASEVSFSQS
For the HTS assay freshly prepared cells are plated at a density of 2000/well in 3 ul of complete DMEM medium containing 10% serum in 1536-well plates and cultured over night at 37 C in a humidified incubator with 5% CO2. The next day, 2 ul of a no wash calcium dye (ABD Bioquest) was added to the cells and plates were incubated at room temperature for 1 hour. For the assay, assay plates were loaded into the FDSS kinetic plate reader. A 10 cycle (1 second/cycle) baseline measurement is taken and then the FDSS online 1536 pintool delivers 23 nl of compound library (as well as TRH controls) to the plate. The plate is measured for kinetically at 1 cycle/sec for 180 seconds and is considered to be the agonist portion of the assay (eg, compounds which activate a positive calcium response during this portion are flagged as potential agonists). Following the 180 second read, 1 ul of either an EC20 (positive modulation assay) is delivered by an onboard pipette head. Measurements are taken kinetically for an additional 180 seconds. TRHR FDSS Screening Protocol 1. Reagent, 3 uL 2000 cells/well 1536 TC treated Black plate in media containing 10% FCS 2. Time, 18 hours, 33.5C 5% CO2 (cells grown at 37C) 3. Reagent, 2 uL ABD fluo-8 Ca dye 4. Time, 30 min-1.5hrs hours, Room temp (6 plates/batch) 5. Detector, EX 480/EM 530C, FDSS 10 cycles baseline (1sec/cycle) 6. Compound, 23 nL of stock solution from library 7. Detector, EX 480/EM 530C, FDSS […] (1sec/cycle) Agonist mode 8. Compound, 1 ul EC20 of TRH made up in HEPES HBSS, 10 nM final 9. Detector, EX 480/EM 530C, FDSS 100 cycles (1sec/cycle) Potentiator mode
In the case of `COc1ccc(-n2ccn(CC(=O)Nc3ccc(C)c(C)c3)c(=O)c2=O)cc1OC`, the activation was 0.851%.

Regarding `Cc1c(C)n(Cc2ccc(Cl)cc2)c2ccc(C(=O)NCCc3ccc(S(N)(=O)=O)cc3)cc12`, the activation was 0.277%.

As to `Cc1ccccc1C(=O)Nc1sc2c(c1C(=O)N1CCC(C)CC1)CCCC2`, the activation was -0.34%.

With `COc1cccc(CNC(=O)Cc2csc3nc(-c4ccccc4)cn23)c1`, the activation is -0.21%.

Turning to `COCCn1c(CCC(=O)Nc2cc(C)ccc2C)nc2cccnc21`, the activation was -1.95%.

With `Cc1nn(C)cc1N1C(=O)c2cccc3c(N)ccc(c23)C1=O`, the activation is 172% (active).

On to `CCc1ccccc1NC(=O)/C(=C/c1ccccc1)c1ccccc1`, for which the activation is 56.2% (active).

As to `CCOC(=O)CC1C(=O)NCCN1c1nc2c(C)cccn2c(=O)c1/C=C1\SC(=S)N(C(C)CC)C1=O` (stereo unspecified), the activation is 52.4% (active).

Regarding `O=C(NCc1ccc(Cl)cc1)c1ccc2c(c1)nnn2C1CCCC1`, the activation was -0.129%.

On to `COc1cccc(C(=O)Nc2ccc(-c3cc(C(F)(F)F)nn3-c3ccccc3)cc2)c1`, for which the activation was 1.81%.

Consider `CCOC(=O)C1CCN(C(c2ccc(F)cc2)c2sc3nc(-c4ccco4)nn3c2O)CC1` (stereo unspecified), for which the activation was 0.0847%.

`Cc1ccc(S(=O)(=O)c2cn(Cc3ccccc3)c3cc(N4CCCC4)c(F)cc3c2=O)c(C)c1`: the activation was 0.661%.

Regarding `Cc1ccc2nc(-c3ccc(C)c(NC(=O)Cc4ccccc4)c3)oc2c1`, the activation was -0.54%.

Regarding `CCN(CCCNC(=O)Cn1ncc2c([nH]c3ccccc32)c1=O)c1cccc(C)c1`, the activation is -0.233%.

Take `COc1ccc(CNC(=O)Cc2coc3ccc(C(C)C)cc23)cc1`: the activation was -0.0096%.

In the case of `COc1cccc(C(=O)NC2CCN(C#N)CC2)c1`, the activation was 0.979%.

`Cc1cc2nc3c(=O)n(Cc4ccccc4)c(=O)[nH]c3nc2cc1N`: the activation is 134% (active).

On to `COc1ccc(-c2nc(Cn3c(=O)cc(C)c4c(C)nn(-c5ccccc5)c43)c(C)o2)cc1OC`, for which the activation is -0.897%.

For the molecule `COc1ccccc1NC(=O)CSc1oc(-c2ccco2)nc1S(=O)(=O)c1ccc(Br)cc1`, the activation was -0.526%.

Regarding `Cc1cc2c(s1)c1cnn(Cc3cc(F)c(Cl)cc3Cl)c(=O)c1n2C`, the activation is 0.185%.

Consider `CSc1ccc(NC(=O)Cn2nnnc2-c2ccccc2F)cc1`, for which the activation was 0.477%.

For `O=C(NCCc1ccccc1)C(=O)NCC(c1ccco1)S(=O)(=O)c1ccccc1` (stereo unspecified), the activation was -0.0493%.

On to `Cc1ccc(S(=O)(=O)N2CCCc3cc(NS(=O)(=O)c4cc(C)ccc4C)ccc32)cc1`, for which the activation is -0.123%.

On to `CC(=O)Nc1c(C)nn(-c2ccccc2)c1N1CCC(C(=O)Nc2cc(Cl)ccc2C)CC1`, for which the activation is -0.0803%.

On to `Cc1ccc(C(=O)NC2CCN(C#N)CC2)cc1`, for which the activation is 0.438%.

As to `COc1ccc(CNC(=O)CCc2c(C)nn(-c3ccc(N4CCCC4)nn3)c2C)cc1`, the activation is 0.0444%.

Take `CCOc1ccc(CNC(=O)Cn2cc3c(n2)-c2c(oc(C(=O)N4CCCC4)c2C)CC3)cc1`: the activation is -0.1%.

With `CCc1ccc(-n2nnc(-c3nc(-c4ccccc4)no3)c2C)cc1`, the activation was 0.119%.

For the molecule `CCOc1cc(/C=C(\C#N)c2nc(-c3cccs3)c(NC(C)=O)s2)ccc1O`, the activation was 37.3% (active).

As for `CCOC(=O)C1CCCN(S(=O)(=O)c2cc(-c3cc(C)no3)ccc2OC)C1` (stereo unspecified), the activation was -0.0318%.

On to `CCOC(=O)c1nnn(CC(=O)NC(=O)Nc2ccccc2F)c1C(=O)OCC`, for which the activation is 1.07%.

For `O=C1CCN(Cc2ccc([N+](=O)[O-])cc2)CCN1[C@H](CO)Cc1ccccc1`, the activation is 1.11%.

With `N#Cc1nc(Nc2cccc(Cl)c2)nc(NC2CCCC2)n1`, the activation is -2.51%.

On to `O=C(Nc1ccc(OC(F)(F)F)cc1)c1cc2c(=O)n3ccccc3nc2s1`, for which the activation is 0.583%.

For `O=[S+]([O-])(c1ccc(OC(F)(F)F)cc1)N1CCN([S+](=O)([O-])c2ccc3c(c2)OCCO3)CC1`, the activation was -0.283%.

Take `COc1ccc(C(=O)Nc2nonc2-c2ccc(OC)c(OC)c2)cc1Cl`: the activation was -1.06%.

Take `Cc1cccc(NC(=O)N2CCC(CN3CCc4ccccc4C3)CC2)c1C`: the activation was -0.238%.

In the case of `Cc1cccc(CC(=O)N2CC(=O)Nc3ccc(F)cc3C2c2ccccc2)c1` (stereo unspecified), the activation was -0.138%.

With `COc1cc(Br)cc2cc(S(=O)(=O)c3ccccc3)c(=O)oc12`, the activation was 0.456%.

For the molecule `COc1cccc(-c2nnc3n(CCc4ccccc4)c(=O)c4ccccc4n23)c1O`, the activation was 0.407%.

As for `Cc1noc(/C=C/N(C)C)c1S(=O)(=O)N1CCCC(C(=O)Nc2cccc(F)c2)C1` (stereo unspecified), the activation was -0.115%.

For the molecule `O=C(Cn1nc(Cc2cccnc2)c2ccccc2c1=O)N1CCN(c2ccccc2F)CC1`, the activation is -1.92%.

`O=C(/C=C/c1ccc(N2CCOCC2)cc1)c1ccccc1`: the activation is 42.4% (active).

`CCOC(=O)c1cc2cc(C)ccc2[nH]1`: the activation is 0.835%.

For `CC1CCCN(c2csc3ccc(F)cc3c2=O)C1` (stereo unspecified), the activation is 0.824%.

Turning to `O=C(CCSCc1cccc(F)c1)NCc1ccccc1`, the activation was -0.592%.
